Only a sample is shown.
aSyn UTR act = Activators via SNCA 5'UTR binding, MLPCN. alpha-synuclein 5'UTR reporter, activators screen. hit rate 7.1% among 300,000. activity score, % (tested at 7.5 µM), hits read low; in the data active = activity score below about -60%
Hits are given with their value.

Screening COc1ccc(-c2noc(-c3ccco3)n2)cc1OC returned aSyn UTR act -110.
`O=C(Cn1cc(C(F)(F)F)cc(Cl)c1=O)NCc1ccc(F)cc1` gave aSyn UTR act -81.2.
CSc1ccccc1OCc1cc(C(=O)N(C)Cc2ccncn2)no1 was read as aSyn UTR act -81.4.
Screening CC(C)CSC1=NSC2=NC(=O)/C(=C\c3cccs3)C(=N)N12 returned aSyn UTR act -69.
For NNC(=O)c1[nH]c2ccc(Cl)cc2c1-c1ccccc1 the results were aSyn UTR act inactive.
For CCOC(=O)c1sc(NC(=O)c2cccnc2)nc1C the results were aSyn UTR act -100.
`CC(C)C(=O)NC(=S)Nc1sc2c(c1C(N)=O)CCCC2` gave aSyn UTR act -121.
`O=C(NC(=S)Nc1ccccc1)c1cccs1` gave aSyn UTR act -147.
O=C(/C=C/c1cn(-c2ccccc2)nc1-c1cccnc1)c1ccco1 was read as aSyn UTR act -63.
Screening CN(Cc1cn[nH]c1-c1ccc(-c2ccccc2)cc1)CC1CCOCC1 returned aSyn UTR act -93.
CCOc1ccc(C(=O)Nc2nc(C)c(C(=O)OC)s2)cc1 was read as aSyn UTR act -97.
Cc1nn(Cc2ccc(F)cc2)c2sc(C(=O)Nc3ccc(N4CCOCC4)cc3N3CCOCC3)cc12 was read as aSyn UTR act inactive.
`Cc1ccc(NC(=O)CSc2nc3ccccc3c3nc4ccccc4n23)cc1` gave aSyn UTR act inactive.
Screening CCOc1ccc(NC(=O)c2[nH]c(C)c(C(C)=O)c2C)cc1 returned aSyn UTR act -76.
`CC(=O)Nc1nc(-c2ccc3c(c2)CCN3S(C)(=O)=O)cs1` gave aSyn UTR act -207.
`CCCOc1ncnc2c1sc1nc3c(cc12)COC(C)(C)C3` gave aSyn UTR act -112.
Screening CCN1/C(=C/C(C)=C/c2sc3ccccc3[n+]2CC)Sc2ccccc21 returned aSyn UTR act inactive.
For O=C(CNC(=O)c1cccc(F)c1)N/N=C/c1ccc([N+](=O)[O-])s1 the results were aSyn UTR act -105.
`CC(C)(C)c1ccc(C(=O)NCCOc2ccccc2F)cc1` gave aSyn UTR act inactive.
Screening O=C1/C(=C/c2ccco2)CCc2ccccc21 returned aSyn UTR act -139.9.
For N/C(=N\OC(=O)c1ccc(Cl)cc1)c1ccccn1 the results were aSyn UTR act inactive.
For S=C(Nc1ccccc1)c1nc2ccccc2s1 the results were aSyn UTR act -170.2.
COC(=O)c1ccc(C)c(NS(=O)(=O)c2ccc3c(c2)OCCO3)c1 was read as aSyn UTR act inactive.
Cc1cc(C(=O)COc2ncnc3sccc23)c(C)n1C was read as aSyn UTR act -125.
`N#Cc1cc2c(nc1SCC(=O)Nc1sc3c(c1C#N)CCC3)CCCCCC2` gave aSyn UTR act -93.
O=[N+]([O-])c1cc(/C=N/n2cnnc2)ccc1N1CCCC1 was read as aSyn UTR act inactive.
COc1cc2c(cc1NC(=O)c1cccc([N+](=O)[O-])c1)oc1ccccc12 was read as aSyn UTR act inactive.
Screening COc1ccc(Nc2nc(C)c3ccccc3n2)cc1 returned aSyn UTR act -111.
Nc1ccc(C(=O)Nc2ccc(NC(=O)c3ccco3)c(O)c2)cc1 was read as aSyn UTR act -82.
CCCN1CN=C(Nc2nc3ccccc3o2)NC1 was read as aSyn UTR act -113.
For COCCn1c(C)cc(C(=O)COC(=O)c2ccc3ncsc3c2)c1C the results were aSyn UTR act -151.
Screening C(/C=C/c1ccco1)=N/N1CCN(c2ccccc2)CC1 returned aSyn UTR act -189.0.
O=C(O)c1ccc(N/N=C/c2ccc(-c3ccccc3Cl)o2)cc1 was read as aSyn UTR act -64.5.
C/C(=N\NC(=O)c1ccco1)c1ccc(NC(=O)c2cccs2)cc1 was read as aSyn UTR act -106.
`Cc1nc2cc(-c3ccccc3)nn2c(C)c1CCC(=O)N1CCN(c2ccccc2)CC1` gave aSyn UTR act inactive.
`CSc1ccccc1NC(=O)c1cc(-c2ccc3c(c2)OCO3)on1` gave aSyn UTR act -128.
Cc1ccc(-c2csc(Cc3nc(-c4ccc5c(c4)CCC(=O)N5)cs3)n2)cc1 was read as aSyn UTR act -124.
For c1cncc(CSc2ccc(-c3cccs3)nn2)c1 the results were aSyn UTR act -110.4.
`S=C(NCCc1ccccc1)NN=C1CCCCCC1` gave aSyn UTR act -159.2.
Screening O=C(c1ccc(Br)cc1)c1cc([N+](=O)[O-])ccc1N1CCCCC1 returned aSyn UTR act inactive.
Screening CS(=O)(=O)c1ccccc1C(=O)Nc1ccc(-c2nc3ccccc3[nH]2)cc1 returned aSyn UTR act -156.2.
`CCC(=O)N/C(N)=N/c1nc(C)c2cc(OC)ccc2n1` gave aSyn UTR act -107.
`O=C(NCC1CCCCC1)c1ccc(F)cc1Cl` gave aSyn UTR act -124.
Cc1ccc(C(C)C)c(OCC(=O)Nc2ccc3c(c2)nc(CCN2CCCCC2)n3C)c1 was read as aSyn UTR act inactive.
Screening Cc1ccnc(NC(=O)Nc2cccc(F)c2)n1 returned aSyn UTR act -115.4.
Screening CCOC(=O)c1ccc(NC(=O)c2nc(S(=O)(=O)Cc3ccccc3)ncc2Cl)cc1 returned aSyn UTR act inactive.
For Cc1ccc(NC(=S)NC(=O)C2CC2)c(C)c1 the results were aSyn UTR act -119.
Screening COc1ccccc1CCCNC(=O)C1CCC(=O)N(Cc2ccccc2F)C1 (stereo not drawn) returned aSyn UTR act -130.
Screening O=C(c1cc2ccccc2oc1=O)N(Cc1ccco1)C1CCS(=O)(=O)C1 (stereo not drawn) returned aSyn UTR act -97.0.
Screening COC(=O)c1c(C)[nH]c(C(=O)CSc2ccc(Cl)cc2)c1C returned aSyn UTR act -133.5.
Screening CCc1cc2c(=O)n(-c3ccc(Br)cc3)cnc2s1 returned aSyn UTR act -160.3.
O=C(Nc1ccc(NC(=O)c2ccccc2)nc1)c1ccncc1 was read as aSyn UTR act -81.2.
For Cc1ccccc1Nc1nc(N)nc(COC(=O)c2cccn2C)n1 the results were aSyn UTR act -122.
Screening COc1ccc(C(=O)N[C@H](C(=O)Nc2nc3c(s2)CCCC3)C(C)C)cc1 returned aSyn UTR act -201.
CCOc1ccc(C(=O)N2CCc3ccccc32)cc1 was read as aSyn UTR act -104.
COc1ccc(C(=O)c2ccc(OC)cc2O)c(O)c1 was read as aSyn UTR act -120.
Cc1ccc(C2=CSC3=NNC4(CCCCC4)NN23)cc1 was read as aSyn UTR act -126.
Screening CN(C(=O)COc1ccccc1C(=O)NCCc1ccccc1)c1ccccc1 returned aSyn UTR act -98.
For CCN(CC)S(=O)(=O)c1cc(NC(=O)c2ccc(Br)s2)ccc1C the results were aSyn UTR act -95.
`CCOc1ccc(OCC(=O)Nc2nccs2)cc1` gave aSyn UTR act inactive.
Screening c1ccc2c(COn3nnc4ccccc43)cccc2c1 returned aSyn UTR act -223.
For O=C(N/N=C/c1ccccn1)c1ccccc1 the results were aSyn UTR act -90.
`S=C(Nc1ccc2[nH]ccc2c1)NC1CCCCC1` gave aSyn UTR act -105.
For CC(=O)c1ccc(S(=O)(=O)N2CCCC2)cc1 the results were aSyn UTR act -84.1.
CCOc1ccc2nc(NC(=O)C3(C)CC3(Br)Br)sc2c1 (stereo not drawn) was read as aSyn UTR act -128.
CCOC(=O)c1sc(Nc2cccc(Cl)c2)nc1C was read as aSyn UTR act -102.
Screening CCc1ccc2oc(C(=O)Nc3nonc3CC)c(C)c2c1 returned aSyn UTR act -135.1.
